This passage reports GI50 results from ChEMBL document CHEMBL1201862, “PubChem BioAssay data set” (2004).

Hit rate of the full screen: of about 57,000 […], about 3,400 (6%) were called active. Rule as the data show it: active = GI50 up to about 1.1 µM and inactive = higher. The list is a sample of the results. Entries with a potency or affinity are not part of this list.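 These data come from cells grown in 96-well plates and exposed to compound for 48 hours at five concentrations. GI50 = concentration required for 50% inhibition of growth.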

The assay concerns UO-31. As to the kind of experiment: NCI tumour cell line growth inhibition, 48 h.
Turning to CISPLATIN, CHEMBL11359, the GI50 worked out at 3.36 µM. Substance “[Bis(aminomethyl)dimethylsilane]tetrachloroplatinum(IV), CHEMBL2146190” gave a GI50 of 9.93 µM. Next, “[Bis(aminomethyl)ethylmethylsilane]tetrachloroplatinum(IV), CHEMBL2146192”: 7.48 µM. For the substance “[Bis(aminomethyl)tetramethylenesilane]dichloropaltinum(II), CHEMBL2146205”, the GI50 came to 22.3 µM. Next, “[Bis(aminomethyl)dimethylsilane]dichloroplatinum (II), CHEMBL2146201”: 55.2 µM; “[Bis(aminomethyl)diethylsilane]tetrachloroplatinum(IV), CHEMBL2146203”: 4.43 µM.

Take “[Bis(aminomethyl)pentamethylenesilane]tetrachloropaltinum(IV), CHEMBL2146204”: the GI50 worked out at 0.731 µM. Next, “[Bis(aminomethyl)pentamethylenesilane]dichloropaltinum(II), CHEMBL2146202”: 3.21 µM; “mu-(1,7-nanodiamine-N,N')bis-(cis-aminedichloroplatimum (II)), CHEMBL2146215”: 44.8 µM; “cis-Bis[[(trimethylsilyl)methyl]amino]tetrachloroplatinum(IV), CHEMBL2146191”: 16.2 µM. Next, “[Bis(aminomethyl)tetramethylenesilane]tetrachloropaltinum(IV), CHEMBL2146189”: 3.73 µM.
